# Laboratory results from PubChem BioAssay (NCATS).
# Results filed as inconclusive are left out. Where a call stands in place of a potency, no number is given. Activity calls are given as the source filed them. The call rests on the fitted dose curve; in most records, active means well fitted inhibition curve with a large enough effect; inconclusive means small, poorly fitted or top-dose-only effect; inactive means flat fitted curve, though single readings scatter.
# Assay: qHTS to identify inhibitors of the type 1 interferon - major histocompatibility complex class I in skeletal muscle: primary screen against the NCATS LOPAC collection (AID 1347405);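 further: lytic HiBiT luminescence reporting HLA-B protein level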
# Conditions: iHSKM muscle cells, IFN-b-induced MHC-I HiBiT luminescence, 24 h; series mostly up to 45.9 µM
# How it was run: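 After 24 h at 37 C with compounds (7-point, 1:4.3 dilutions, 46 uM top final) plus 4 ng/ml IFN-beta, luminescence from lytic HiBiT detection was measured. HLA-B*08:01 in C25cl48 myoblasts carried an endogenous C-terminal HiBiT tag; medium lacked dexamethasone.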
# Potency means the concentration at half of the fitted maximal effect.
row,SMILES,Potency
1,N=C(N)SCCN,inactive
2,Cn1cc(C(=O)OCC2CCN(CCNS(C)(=O)=O)CC2)c2ccccc21,inactive
3,N[C@@H](CCC(=O)N[C@H](CSN=O)C(=O)NCC(=O)O)C(=O)O,inactive
4,CC[C@H](NC(=O)c1c(C)c(-c2ccccc2)nc2ccccc12)c1ccccc1,inactive
5,c1ccc2c(c1)CCC[C@H]2Nc1nc2ccccc2[nH]1,inactive
6,N[C@@H](CS(=O)O)C(=O)O,inactive
7,NC(N)=N[C@@H](CCC(=O)O)C(=O)O,inactive
8,CNCCc1cnc(CCC(c2ccccc2)c2ccccc2)[nH]1,inactive
9,CN[C@H](CC(=O)O)C(=O)O,inactive
10,CNc1ncnc2c1ncn2[C@H]1C[C@H](OP(=O)(O)O)[C@@H](COP(=O)(O)O)O1,inactive
11,N=C(N)SCCc1cnc[nH]1,inactive
12,CN1CCCC1CCOC(C)(c1ccccc1)c1ccc(Cl)cc1 (stereo not drawn),inactive
13,Oc1ccc(/C=C/c2ccc(/C=C/c3ccc(O)cc3)c(Br)c2)cc1,inactive
14,CCOC(=O)C12CC1/C(=N/O)c1ccccc1O2 (stereo not drawn),inactive
15,N#CC(C#N)=C(N)/C(C#N)=C/c1ccc(O)cc1,inactive
16,NC(N)=NC(N)=Nc1cccc(Cl)c1,inactive
17,CCCOC(=O)c1c(-c2ccccc2)nc(CC)c(C(=O)SCC)c1CCC,inactive
18,CC1=C(/C=C/C(C)=C/C=C/C(C)=C\C(=O)O)C(C)(C)CCC1,inactive
19,CCC(=O)N1CCN(C(=O)c2ccccc2)CC1,inactive

row,SMILES,Potency
1,O=c1oc(Cl)c(Cl)c2ccccc12,inactive
2,CC(N)=O,inactive
3,C/C(=C\c1ccc(C(=O)O)cc1)c1ccc2c(c1)C(C)(C)CCC2(C)C,inactive
4,NCCS(=O)O,inactive
5,CC1CCN=C(N)S1 (stereo not drawn),inactive
6,CSc1nc(N)c2ncn([C@@H]3O[C@H](COP(=O)(O)OP(=O)(O)O)C(O)[C@H]3O)c2n1 (stereo partly drawn),inactive
7,CCN(c1nc(N)c(C(=O)N=C(N)N)nc1Cl)C(C)C,inactive
8,CC(C)C[C@H](NC(=O)C1OC1C(=O)O)C(=O)NCCCCN=C(N)N (stereo partly drawn),inactive
9,CC(C)(C)NCC(O)COc1cccc2[nH]c(=O)[nH]c12 (stereo not drawn),inactive
10,C=C1C(=O)O[C@@H]2[C@H]3O[C@]3(C)CCC=C(C)CC[C@@H]12,14.1 µM (active)
11,NCC(O)(CS(=O)(=O)O)c1ccc(Cl)cc1 (stereo not drawn),inactive
12,Cc1cc2c(cc1Cl)N(C(=O)Nc1ccnc3ccccc13)CC2,inactive
13,O=C(O)/C(=C/c1c(C(=O)O)[nH]c2cc(Cl)cc(Cl)c12)c1ccccc1,inactive
14,O=C(OCCN1CCOCC1)C1(c2ccccc2)CCCCC1,inactive
15,CN(C)C(=O)/N=N/C(=O)N(C)C,inactive
16,O=C1Cc2c([nH]c3ccc(Br)cc23)-c2ccccc2N1,12.6 µM (active)
17,COc1cc(C(O)CO)ccc1O (stereo not drawn),inactive
18,CC(N)(Cc1ccc(O)cc1)C(=O)O (stereo not drawn),inactive
19,O=C(O)CCC/C=C\C[C@@H]1[C@@H](/C=C/[C@H](O)C2Cc3ccccc3C2)[C@@H](F)C[C@@H]1O,inactive
